# Laboratory results: PubChem BioAssay
# Values without a mark were called inactive.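 The calls were made as follows: active = RAM network inhibition above 8.4% in each of two replicates, 3 SD over the compound average; inconclusive = above 8.4% inhibition in only one replicate; inactive = 8.4% inhibition or less in each replicate.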
# Assay: RAM signaling pathway blockade in yeast – S. cerevisiae, Pdr1DBD-CYC8 efflux-inhibited sensitized strain, primary screen (AID 1298);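 also: 0% = DMSO untreated cells without growth and 100% = 10 µM 1-NA-PP1 full growth; higher means more yeast growth rescued from 5-FOA killing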
# Conditions: S. cerevisiae cbk1-as DSE1-URA3 strain, 5-FOA growth OD615, 2 d; at 50 µM; active compounds read high
row,Compound,RAM network inhibition
1,O=C1C(O)CC2c3ccccc3CC3(CCCC3)N12 (stereo not given),8.18%
2,Cc1ccc(OCC(=O)n2nc(C)cc2C)c(Br)c1,0.1%
3,Cc1c(C(=O)N2CCN(CCc3ccccc3)CC2)oc2ccccc12,1.34%
4,c1ccc2cc3[nH]c(CN4CCCCC4)nc3cc2c1,5.29%
5,Cc1ccc(-n2nc(C)c3c(C)c(CCC(=O)NCc4ccco4)c(C)nc32)cc1,4.13%
6,Cn1c(=O)c2c(nc(CN3CCOCC3)n2CCCO)n(C)c1=O,6.48%
7,CCCCNC(=O)c1ccc2nc(-c3ccco3)c(-c3ccco3)nc2c1,1.63%
8,Cc1ccnc(N2C(=O)c3ccccc3C2Nc2ccccc2Cl)c1 (stereo not given),12.8%
9,CN(CCNC(=O)Cn1c(=O)sc2ccccc21)Cc1ccccc1,-1.1%
10,CCOC(=O)c1c(C)oc2cc(Br)c(OC(C)C(=O)OCC)cc12 (stereo not given),0.98%
11,Oc1c(C(c2cccc(F)c2)N2CCN(Cc3ccccc3)CC2)sc2ncnn12 (stereo not given),-2.27%
12,O=C(C1CC(=O)N(C2CCCC2)C1)N1CCN(c2ccc(F)cc2)CC1 (stereo not given),2.53%
13,CCCCCSc1nc2c(c(=O)[nH]c(=O)n2C)n1C(C)C,1.95%
14,O=C(C(Cc1ccccc1)n1cccc1)N1CCc2ccccc21 (stereo not given),3.93%
15,CCOC(=O)C1=C(O)/C(=C/N(C)C)N=C1C,0.56%
16,Cc1cc(C(=O)NC2CCCC2)on1,1.5%
17,Cc1onc(-c2ccccc2Cl)c1C(=O)NCc1ccc2c(c1)cc(C)n2C,5.14%
18,CCN(CCCNC(=O)Cn1cc2c(n1)CCCC2)c1cccc(C)c1,4.45%
19,COc1ccc(C2NC(=O)c3n[nH]c(C)c32)c(OC)c1 (stereo not given),3.42%
20,S=c1nc(-c2ccccc2)n(CCCn2ccnc2)c2c1CCCC2,-0.69%

row,Compound,RAM network inhibition
1,CC1CCN(CC(C)OC(=O)c2ccc3c(c2)OCCO3)CC1 (stereo not given),3.4%
2,CCN1CCCC(NC(=O)c2scc3c2CCCC3)C1 (stereo not given),-0.09%
3,Cc1ccc(CNC(=O)CCS(=O)(=O)c2cccc3nsnc23)cc1,6.91%
4,COC(=O)C1(C)NC(=O)c2ccccc2N1 (stereo not given),5.23%
5,COC(=O)c1ccccc1NS(=O)(=O)c1cn(C)c(=O)n(C)c1=O,1.2%
6,CCOC(=O)c1ccc(NC(=O)CCC(=O)OC)cc1,3.41%
7,COCCNS(=O)(=O)c1cccc2cccnc12,2.27%
8,CCOC(=O)N1CCC(NC(=O)C2CCCCN2S(=O)(=O)c2ccc(F)cc2)CC1 (stereo not given),-0.16%
9,COc1cc(NC(=O)C2CCCC2)c(OC)cc1Cl,-0.72%
10,CC(=O)NC(CCS(C)(=O)=O)C(=O)Nc1cc(Cl)ccc1Cl (stereo not given),2.67%
11,COc1cc(NC(=O)Cn2ncc3c2-c2ccccc2OC3)cc(OC)c1OC,2.19%
12,COc1ccccc1-c1nnc(NC(=O)C(C)SC2=NCCS2)s1 (stereo not given),6.22%
13,C=CCn1c(=NC(=O)C2CC2)sc2cc(NC(C)=O)ccc21,0.32%
14,Cc1nc(N2CCN(C)CC2)c2sc(=S)n(-c3ccccc3)c2n1,3.03%
15,CC(=O)Nc1sc(N)nc1-c1ccccc1,3.89%
16,CCCc1cc(C(=O)Nc2sc3c(c2C(=O)OCC)CCCC3)no1,3.28%
17,CCCCN(C)CCNC(=O)Cn1c(=O)sc2ccccc21,5.27%
18,COc1cccc(C(=O)NCC(c2cccnc2)N2CCN(c3ccccc3OC)CC2)c1 (stereo not given),1.46%
19,COc1ccc(CSc2nnnn2Cc2ccccc2)cc1OC,1.87%
20,COc1ccc(NC(=O)Nc2cccc(OC)c2)cc1,1.14%
